# Results from the supplement of paper PMC10105736.
# Unmarked numbers belong to inactive results.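 The calls were made as follows: active = MAPPIT score above the 99th percentile of random reference set scores in the same batch; inactive = at or below it.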
# B1: Ns1 (protein)
# chain: MALKRLKTKKSKRLTGRLKHKIEKKVRDHNKKERRAAKKNPKKGSKKQKLIQIPNICPFKDDILKEVEEAKQRQEAERLARREAFKAEREQNKFKTLESMVEDADMRSTVHGIMHENDAQDQDEKKYKNAVTKEQSLKQYFKEFRKVIENADVVLEVVDARDPLGTRCNEVERAVRGAPGNKRLVLVLNKADLVPRENLNNWIKYFRRSGPVTAFKASTQDQANRLGRRKLREMKTEKAMQGSVCIGAELLMSMLGNYCRNKGIKTSIRVGVVGIPNVGKSSIINSLTRGRSCMVGSTPGVTKSMQEVELDSKIKLIDCPGIVFTSGGENSHAVLKNAQRVGDVKDPFTIAESVLKRASKEYFCTMYDITNYDTFEEFFAKKAARMGKFLKKGVPDVVAAARSVLNDWNTGKIKYCTQPPEVQEGQSVHISASIVHSEAREFDVENFESMETEILEHCAVKTDDIMEITSTGPLEIRQPREEAEPADKITASLVIDEKEKPAKGRKRKLDEEKEKVDPSLLLEENQSLNKGIKQMQKLKKKQNVRNEKKISKITDVLDSFSLGPSSSKAEKYDFDEDYVIE
# B2: AnxB11 (protein)
# chain: MYPFGSGMPSHPPTSTNHHEPPRAPFGAGWVPPMQQNSPYPPPSQPHPHSQPSSQMHPQQHQQYPGGAPAPYPPMSAPYPSAAPSYPPYPTSNPYPAQYAPPAHNHYQQPSVSNSPYPADRGYTPAMTAGYDAGYGYGNGQGHGQGHGHGQGHGHGHGQGHEYGHGYGQGYGHGQGHGNGQGHAHRSLPAHREGTPTVVPAANFDAVKDAHDLRKAMKGFGTDEDALINIICRRSNEQRQEIQRQFKTHFGKDLIEDIKSETSGNFEKLLVGLLRPIVDYYCAELNDAMAGLGTDEEVLIEILCTLSNMEINTIKNQYLRLYGAHLESELKSETSGNFKRLLTSLCTAARDESGRVDPVAAKNDARELLKAGELRVGTDESMFNMILCQRNYQQLKLIFQEYEGMTGHSLEKAIKKEFSGDVMEGLIAIYRCVTNKAEYFASRLHKAMAGIGTNDTQLIRVIITRSEIDMTDIKVAFERLYGKSLKSWIKGDTSGHYKHALYALVGEQRSS
# B3: Vps28 (protein)
# chain: MQEQSPELYEEVKLFRNAREREKYDNMADLYAIINTIQQLEKAYIRDCITPQEYTAACSKYLVQYKVAFKQVQCDEFPSVETFVKKFRLDCPAALERIREDRPITIRDDKGNTSKCIAEIVSLFITIMDKLRLQINTMDALQPDVKDLADNMNRLSLIPEDFDAKLKVEKWLGSLNEMQASDELSEGQVRQFLFDLESAYADFNKLLHSQ
# B4: TER94 (protein)
# chain: MADSKGEDLATAILKRKDRPNRLIVEEAQNDDNSVVSLSQAKMDELQLFRGDTVILKGKRRKETVCIVLSDDTCPDEKIRMNRVVRNNLCVHLSDVVSVQSCPDVKYGKRVRILPIDESTEGVTGNLFEIYLKPYFLEAYRPIHMGDNFIVRAAMRPIEFKVVLTDPEPYCIVAPETVIFCDGDPIKREEEEESLNAVGYDDIGGCRKQLAQIKEMVELPLRHPSLFKAIGVKPPRGILMYGPPGTGKTLIARAVANETGAFFFLINGPEIMSKLAGESESNLRKAFEEAEKNSPAIIFIDEIDAIAPKRDKTHGEVERRIVSQLLTLMDGMKKSSHLIVMAATNRPNSIDPALRRFGRFDREIDIGIPDATGRLEVLRIHTKNMKLHDDVDLEQIAAESHGHVGADLASLCSEAALQQIREKMDLIDLEDDKIDAEVLASLAVTMENFRYAMTKSSPSALRETVVEVPNTTWTDIGGLESVKKELQELVQYPVEHPDKFLKFGMQPSRGVLFYGPPGCGKTLLAKAIANECQANFISVKGPELLTMWFGESEANVRDIFDKARSAAPCVLFFDELDSIAKARGGNVGDAGGAADRVINQILTEMDGMGAKKNVFIIGATNRPDIIDPAILRPGRLDQLIYIPLPDDKSREAILKANLRKSPLAKEVDLTYIAKVTQGFSGADLTEICQRACKLAIRQAIEAEIRREKERAENQNSAMDMDEDDPVPEITSAHFEEAMKFARRSVSDNDIRKYEMFAQTLQQSRGFGQNFRFPGQTGNTSGSGNNLPVNSPGDNGDDDLYS
# B5: Vinc (protein)
# chain: MPVFHTKTIESILDPVAQQVSRLVILHEEAEDGNAMPDLSRPVQVVSAAVANLVKVGRDTINSSDDKILRQDMPSALHRVEGASQLLEEASDMLRSDPYSGPARKKLIEGSRGILQGTSSLLLCFDESEVRKIIQECKRVLDYLAVAEVINTMEQLVQFLKDLSPCLSKVHREVGAREKELTHQVHSEILVRCLEQVKTLAPILICSMKVYIHIVEQQGRGAEEAAENRNYLAARMSDELQEIIRVLQLTTYDEDTSELDNLTVLKKLSNAISNKMEQANEWLSNPYALRGGVGEKALRQVIDNATEISERCLPQDSYPIRKLADEVTAMANTLCELRQEGKGQSPQAESLVRGIRDRMGELKSLVHQAVLGVDKAGVQQTAHTIQGRLEQAVKWLQHPEINDGGLGERAINLIVEEGRKVAEGCPGHQKAEIQQLCDEVERLKRQAAGSGPAAKQAAKQLTQKLYELKAAIQNALVNRIVQDFMDVSTPLKQFTEAVLQPEGTPGREQNFNQKSNNLQAFSDRASKTSRMVAAGGACGNKKIAEILLSSAAQVDSLTPQLISAGRIRMNYPGSKAADEHLQNLKQQYADTVLRMRTLCDQATDPADFIKTSEEHMQVYAKLCEDAIHARQPQKMVDNTSNIARLINRVLLVAKQEADNSEDPVFTERLNAAANRLERSLPAMVGDAKLVATNIADPAAAAAWKNSFQRLLGDVREVRDAIAPPQPPPLPTSLPPPIPELSALHLSNQNAERAPPRPPLPREGLAPVRPPPPETDDEDEGVFRTMPHANQPILIAARGLHQEVRQWSSKDNEIIAAAKRMAILMARLSELVLSDSRGSKRELIATAKKIAEASEDVTRLAKELARQCTDRRIRTNLLQVCERIPTIGTQLKILSTVKATMLGAQGSDEDREATEMLVGNAQNLMQSVKETVRAAEGASIKIRSDQTSNRLQWVRRQPWYQY
# B6: CG7218 (protein)
# chain: MNATLNSAGGKRQLRFRGDVTGSRVEELHHQQQEEQKQKAPLAQDDVAATPTATPAAGSAQQRLQSGTAETCTNTFYDFFKVEMTRGYMLEHDEERYSARRQKIYSFMRIPRDLERFMVYGIMQCADSFLYIHTFLPVRFVMAVWALVSRTVARIFRLRSSGQRLLSPAEICDLLKGVIWMTVTLIMLLVDTNRVYHIIKSQSIIKLYIFYNMLEVGDRLLSAFGQDTIDALFWTATEPKNSKREHFGVLTHVLFTLIYVFLHSGLIMFQATCLNVAVNSNNKGLLTIMISNNFVELKGSVFKKFDKNNLFQLTCSDVRERFHLSVLLFIVVIQTMKEFDWSITQFCVMLPDCFAVLFTEILIDWVKHAFITRFNELPESIYREYTTSLAYDMTQTRQKHAFSDHSDLVARRMGFIPFPLAVVLIKAIYTAVSFENLAAWLLFLLAYLFAMGLRICLTICALGKACKLMKEHQTERNSSTPSSMTNVPVIGAAAPVSAAATGGQNHNNNNNNNNNSISIGSKPAQVTTLLTPPSAGHLDVSKNFSRTSIASTSTPKKAVSEQELDVTNSLELGATALFSNSDVDLDDVCLNEQVTNTNTSSAVQEVYQEQDLVRSQPDLMLLNNSGDGVTSAKAKKATQRLPKRTHKRSESEPGMPSMVEKGGAAGIAGGNQTTQL
# B7: Mlp60A (protein)
# chain: MPFVPVETPKCPACGKSVYAAEERVAGGYKFHKTCFKCSMCNKALDSTNCTEHEKELFCKNCHGRKYGPKGYGFGGGAGCLSTDTGAHLNRE
# B8: CG4511 (protein)
# chain: MANILENQLFTAAKTIEQQLDQQLDRLDNLDSDDLKVLREQRLREMKDLNNKKQEWLRNGHGTYTELADEKEFFEMSKKSPNIVCHFYRDSTERCKIVDMHLKILAAKHVEAKFCKVNAEKTPFLTQRLRIKVIPTIALVKDSKTKDFIVGFTDLGNCDDFATEMLEWRIAHSGAIDYKGDLMQPPDVKRKPFINRPQKTIRGGYDSDDSDIDLDD
# B9: IM18 (protein)
# chain: MKLIALCCLLLLGLLGFLAAPGVASPSRHTGPGNGSGSGAGSGNPFRSPSSQQRPLYYDAPIGKPSKTMYA
# B10: Lst8 (protein)
# chain: MGDQQQLILATGGYDHTIKVWQAHTGNCIKTMRFVETSQVNALDRTPDKTRLAACGYQCIRLYDLESNCTAPVINFDGVQKNVTRLGFQEDGNWMFTAGEDHHVRIWDMIAAPPHCSRIFDCEAPVNAACLHPNQVEIAMGSQNGSVFLWDVKSERHERIVPEVDASIQDVAISPDGRYLAAANNKGNCYIWSLTSQDQKMSTLRPNRKIPAHSRYILRCKFSPDSRLLLTTSGDGTVCIWKTDDFSKWRELCIENYWVWDAAFSADSKWLFTASSDGIARLWKLQTKSSIRDYTGHTKAITALSFKDEIVGK
# B11: CG8230 (protein)
# chain: MGINVSRTADLGSNQWLQRFVGRQHIAHDDEAFWNGLLNYNIVLPENSQDQLNLDSRLEALCQSFIGNNLKTGNFGSLVTVFLEKTSELLSLSDQESNMHVWQTFNALFIIRSLVKYINETGSEFQLLQHFEAMPNAELLQAALEQQQQTPAESATIAMEATEQSAAAAVPVIVDGSKFETFIDALVNLIVVIPVKEFTYHLHLEAVNMLITLLSVHLFAQQPTDKSIVFRTVFKCQHANVLMSALLHFVARIVEVPHTMFGSSSAGSFVFGIAESLLSIFTFRKQPDILKAGQAAGGGELSQRFRTHYPLANQSLLLILILTNHCTAQDNAYRTSLFSCADSKDSPKQGAVSFQIDFSAVYETLCTIVTIDQATLLLYLLLHRNERFYRFVMQQQDLEQLVIPILQTLYNAPDSNSHHIYMSLIVLLILSEDEGFNKNVHTIMLKNITWYTERTISEISLGGILILIVIRTIQYNMLKMRDKYLHTNCLAALANMSGHFRALHPYVAQRLVSLFETLARKHTRLDAQLKEPADSAVFVNVSTTPEDMLQDLSVLEEVLRMVLEILNSCLTNQLVYCPNLVYTLLYKRSVFEGFRSHHAFQDVIQNIDMVVGFFSSRLQRVQEQRGELGVNEVLEVISKGASQWSSDRLRKFPDLKFKYVEEDAPEEFFIPYVWTLVCKYGCVHFSSESIKSVTTDIAC
# Key:
# Assay in all cases: MAPPIT interaction score (arbitrary units); higher = stronger binary interaction signal, active = hit call of the paper
# CG10013 = settings: MAPPIT configuration: N-N; pair source set: DPIM
# CG10465 = settings: MAPPIT configuration: N-N; pair source set: Curagen_high_conf
# CAP = settings: MAPPIT configuration: N-N
# vlc = settings: MAPPIT configuration: N-C; pair source set: screen_3
# CG10336 = settings: MAPPIT configuration: N-C; pair source set: screen_3
# Gint3 = settings: MAPPIT configuration: N-N; pair source set: Lit-BM-16
# ZnT63C = settings: MAPPIT configuration: N-N; pair source set: DPIM
# Fkbp12 = settings: MAPPIT configuration: N-N; pair source set: Curagen_low_conf
# ND-75 = settings: MAPPIT configuration: N-N; pair source set: Curagen_low_conf
# Pax = settings: MAPPIT configuration: N-N; pair source set: screen_2
# CG10026 = settings: MAPPIT configuration: N-N; pair source set: Finley_Y2H
# CASK = settings: MAPPIT configuration: N-C; pair source set: screen_4
# CG30324 = settings: MAPPIT configuration: N-C; pair source set: screen_4
# stck = settings: MAPPIT configuration: N-C; pair source set: screen_3
# CCT7 = settings: MAPPIT configuration: N-N; pair source set: DPIM
# CG10444 = settings: MAPPIT configuration: N-C; pair source set: screen_3
# CCT3 = settings: MAPPIT configuration: N-N; pair source set: DPIM
# CCT6 = settings: MAPPIT configuration: N-N; pair source set: DPIM
# Spt7 = settings: MAPPIT configuration: N-N; pair source set: Curagen_high_conf
# 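Also: HEK293T cells with Epo stimulation, STAT-responsive firefly luciferase reporter, fold induction versus unstimulated cells divided by the larger fold induction of two negative controls lacking either bait or prey.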
binder,measurement,setting,value
B1,MAPPIT interaction score,CG10013,-0.155
B2,MAPPIT interaction score,CG10465,0.12
B3,MAPPIT interaction score,CAP; pair source set: screen_1,1.33
same,MAPPIT interaction score,vlc,1.09
B4,MAPPIT interaction score,CG10336,2.12
same,MAPPIT interaction score,Gint3,1.48
same,MAPPIT interaction score,ZnT63C,-0.374
B5,MAPPIT interaction score,CAP; pair source set: Lit-BM-16,2.34
same,MAPPIT interaction score,Fkbp12,0.498
same,MAPPIT interaction score,ND-75,-0.456
same,MAPPIT interaction score,Pax,5.44 (active)
B6,MAPPIT interaction score,CG10026,1.47
B7,MAPPIT interaction score,CASK,1.2
same,MAPPIT interaction score,CG30324,3.25
same,MAPPIT interaction score,stck,4.22 (active)
B8,MAPPIT interaction score,CCT7,0.524
B9,MAPPIT interaction score,CG10444,0.79
B10,MAPPIT interaction score,CCT3,0.335
B11,MAPPIT interaction score,CCT6,3.15 (active)
same,MAPPIT interaction score,Spt7,-0.0669
